Measurements from the supplement of paper PMC3334620.
Whole data set: some 33,000 sequences, median “E-score (-0.5 to 0.5)” near -0.041, cut for the highest 2% near 0.37. What follows is part of a selection rich in the highest values, with near analogues and random picks from the rest.

Target: T1, Ecm22 (UniProt Q05958)
T1 sequence: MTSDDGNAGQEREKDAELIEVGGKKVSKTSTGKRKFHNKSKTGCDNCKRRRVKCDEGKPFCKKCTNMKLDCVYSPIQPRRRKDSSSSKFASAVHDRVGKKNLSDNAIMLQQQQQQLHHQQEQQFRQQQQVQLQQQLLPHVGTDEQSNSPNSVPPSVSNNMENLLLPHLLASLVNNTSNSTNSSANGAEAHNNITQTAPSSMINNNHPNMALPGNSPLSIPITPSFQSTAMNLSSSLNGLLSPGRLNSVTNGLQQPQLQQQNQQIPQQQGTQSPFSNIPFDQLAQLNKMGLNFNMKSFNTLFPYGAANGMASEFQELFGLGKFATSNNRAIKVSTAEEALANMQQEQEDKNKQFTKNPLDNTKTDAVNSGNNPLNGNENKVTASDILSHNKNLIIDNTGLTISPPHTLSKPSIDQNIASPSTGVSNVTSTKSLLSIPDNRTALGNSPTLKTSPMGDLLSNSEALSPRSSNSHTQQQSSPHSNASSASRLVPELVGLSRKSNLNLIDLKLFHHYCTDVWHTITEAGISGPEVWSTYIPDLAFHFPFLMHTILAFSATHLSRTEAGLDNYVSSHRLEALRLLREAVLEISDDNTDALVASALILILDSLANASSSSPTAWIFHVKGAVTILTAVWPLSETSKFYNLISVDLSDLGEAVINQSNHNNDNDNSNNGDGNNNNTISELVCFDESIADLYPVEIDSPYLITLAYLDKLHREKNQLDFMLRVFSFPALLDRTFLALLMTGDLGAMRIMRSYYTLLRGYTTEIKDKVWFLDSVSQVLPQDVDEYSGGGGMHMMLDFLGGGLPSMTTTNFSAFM
Assay: PBM E-score (8-mer binding enrichment) (E-score (-0.5 to 0.5)); higher = stronger / more preferred TF binding
Conditions: protein concentration: 200 nM; construct: GST-full length
Summary of the method: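 Yeast transcription factors carrying a GST tag, as full-length proteins or DNA-binding domains, were produced by PURExpress in vitro transcription/translation. About 100-200 nM protein was applied to universal all-10-mer Agilent arrays, double-stranded by primer extension on fresh or once-stripped slides. Bound protein was detected with fluorescent anti-GST, and scans were normalised with masliner. The Universal PBM Analysis Suite gave each ungapped eight-base word, pooled with its reverse complement, an E-score, a modified Wilcoxon-Mann-Whitney statistic.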

Row | Sequence | PBM E-score
1 | GCAAACGC | 0.0881
2 | CTTGGACC | -0.134
3 | TAACGATA | 0.367
4 | AGACGAAT | 0.0921
5 | AACGATCA | 0.346
6 | CCAACTTA | -0.115
7 | GGTCGCAC | 0.228
8 | CAGATTTA | 0.156
9 | CGACGACG | 0.127
10 | AACGACTC | 0.388
11 | GACGATTA | 0.0551
12 | GATTTGAC | 0.202
13 | ATTTGGCC | -0.258
14 | CGGCATCA | 0.0766
15 | CCCTACGG | -0.215
16 | GTCTCGAA | -0.00716
17 | CACCCCAG | -0.0849
18 | CCCCGAAC | -0.0375
19 | GATCCACA | -0.13
20 | GCACGAGC | 0.0624
21 | AATACGAC | 0.429
22 | AACTGGGC | -0.0689
23 | ATCGTAGA | 0.272
24 | CACCCGCG | -0.0941
25 | AATTCGTG | -0.036

Row | Sequence | PBM E-score
26 | TCTCTTCA | -0.0952
27 | GTACGAAA | 0.467
28 | ATCAGGTC | 0.113
29 | GTTTTCCA | 0.061
30 | CCCGTATA | 0.471
31 | AACGAAAT | 0.4
32 | ACCGAAAG | 0.0863
33 | GGTACGCA | 0.263
34 | ATAAACGG | 0.408
35 | AAACGAAG | 0.457
36 | GCGGGGAC | -0.152
37 | AGGTTTGC | -0.153
38 | CTCCCTCA | -0.162
39 | AGTTCCGC | 0.09
40 | GGCAACCA | -0.0847
41 | ATTAACGA | 0.402
42 | ACGAAACC | 0.33
43 | GGCTCGAA | 0.0317
44 | AGACGAAA | 0.194
45 | GGACGAGA | 0.0358
46 | CCATACGG | 0.345
47 | AACCGAGA | 0.312
48 | CATCGTGA | 0.108
49 | AGCCATTA | 0.18
50 | GCTCGTGA | 0.171

Row | Sequence | PBM E-score
51 | AGACGAAC | 0.295
52 | GACGCCCC | -0.0249
53 | TTACGGAA | 0.266
54 | TGAGTAAA | -0.13
55 | CGTTTCCC | 0.261
56 | GGAAACAC | 0.0703
57 | CCGTAGCA | 0.165
58 | CTTAACGA | 0.432
59 | CCGTTAGA | 0.0314
60 | CCGGCCGA | -0.113
61 | CCGCCACA | -0.107
62 | AAGTTGGT | 0.0141
63 | AGAACGAT | 0.342
64 | GCATACGA | 0.446
65 | AGCCCAGG | -0.341
66 | GCTGCTAC | 0.124
67 | ACCGTACG | 0.385
68 | CCTACCTC | -0.0998
69 | AAAAACTG | -0.116
70 | TCGCACGA | 0.183
71 | AAGAACGA | 0.453
72 | CCTCTAAA | -0.193
73 | AGTACCGA | 0.0799
74 | CAGGCACG | -0.112
75 | GCTCGTAA | 0.451

Row | Sequence | PBM E-score
76 | ACTGCTGA | -0.19
77 | ACACGGTA | 0.108
78 | AGGCTGGG | -0.263
79 | CTCGTAAA | 0.475
80 | CCGAGCGG | 0.202
81 | CCGTTCCA | 0.373
82 | GACGACCC | -0.108
83 | AGTTTACA | -0.0418
84 | TATGATGA | 0.00697
85 | GGTACAAA | -0.0856
86 | GCTTGAGA | -0.0858
87 | ACGGTAAC | 0.151
88 | GTTTAGTA | 0.271
89 | TGCGTAAA | 0.228
90 | GTAAACGA | 0.485
91 | ATTCTGGG | -0.192
92 | GGTAAACA | 0.129
93 | CCTGTACG | 0.4
94 | AGTACACG | 0.238
95 | CTGCACTC | -0.104
96 | CCTTAGCA | -0.287
97 | CGATCTAG | 0.00932
98 | CAACGACG | 0.351
99 | GCGACGGA | 0.124
100 | AGGCTTTA | -0.133

Row | Sequence | PBM E-score
101 | GGCATGAC | -0.121
102 | AACGCGTT | 0.212
103 | CCGAACAA | 0.127
104 | TCGCTTAA | 0.394
105 | CAGGTACG | 0.423
106 | AGGAGCTA | -0.138
107 | AGCCTCTC | -0.117
108 | ATGGTACG | 0.443
109 | CGATACGC | 0.2
110 | ACGAGATA | 0.346
111 | AACGTTTA | 0.319
112 | ACCGACGG | 0.196
113 | CACGGTAC | 0.113
114 | AGGATCCT | 0.134
115 | GACTTAGC | -0.147
116 | AGTTCCCC | -0.0578
117 | ACATACGA | 0.466
118 | GTGAACGA | 0.426
119 | CATCGTCG | 0.0968
120 | CATATAAG | 0.0284
121 | AGCTCAAC | -0.0198
122 | AGCTCAGG | -0.211
123 | TCCGACCA | 0.16
124 | GACGAGTC | 0.115
125 | GTATGAAC | 0.234

Row | Sequence | PBM E-score
126 | ACGTACAA | 0.298
127 | ATCGTTGG | -0.0634
128 | GTAGCAGA | 0.0392
129 | GGCGATGA | -0.00497
130 | AATCGTGC | 0.221
131 | CGTAGCGA | 0.382
132 | CGGCCATC | -0.22
133 | ACCCAGCG | -0.184
134 | ACACGAGA | 0.265
135 | ATCCTGCC | -0.0749
136 | CCTCGTCA | 0.232
137 | CTGAAGTA | -0.134
138 | CAATGGGC | -0.209
139 | TCTCGTAA | 0.438
140 | CATACGGG | 0.36
141 | ATATCGTG | 0.147
142 | AACGTACA | 0.204
143 | CGTTAAGA | 0.222
144 | AGATCCGG | -0.0497
145 | TAGATAAA | 0.057
146 | ACGGTACC | 0.206
147 | CAACGATA | 0.263
148 | CGGTCGTC | -0.0294
149 | AACGATGT | 0.396
150 | TCTGCTAA | -0.086

Row | Sequence | PBM E-score
151 | AGACGACT | 0.065
152 | TACGATCA | 0.443
153 | ACGTTTCA | 0.107
154 | ATATACGA | 0.49
155 | AAATCTCT | -0.0179
156 | ATTAACGC | 0.122
157 | AAAGCAGG | -0.203
158 | ACCGTCGC | 0.278
159 | AGGAGGTG | -0.298
160 | CCCCGCCA | 0.0635
161 | AACGAGGG | 0.439
162 | ACGTCGTA | 0.464
163 | CATACGTA | 0.288
164 | TCGGTTAA | 0.387
165 | TAACGTGA | -0.142
166 | ACTAAACG | 0.457
167 | CCGAGGGA | -0.0341
168 | GCGGTATA | -0.0371
169 | GAACGACC | 0.451
170 | GGCTGAAA | -0.0667
171 | TCACGTAA | 0.00322
172 | CCAAGCCC | -0.117
